The text below walks through data of publication PMC8384837, “Expanding the binding specificity for RNA recognition by a PUF domain”.

Test in all cases: yeast three-hybrid, YBZ-1, SC-Leu-His + 0.5 mM 3-AT, 4 days
Conditions in all cases: tags: N-Gal4 AD-HA kept; label: inside an RPR1-promoter hybrid RNA with tandem MS2 sites; ssRNA

One experiment concerns the target PUM1 PUF domain R3-RVK (Homo sapiens, UniProt Q14671 828-1176, C935R;R936V;Q939K). Put shortly:
(§1)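 Pumilio-1 PUF domain libraries, randomized at the three base-contacting residues of each repeat, were co-expressed with matching RNA elements from a centromeric plasmid in strain YBZ-1, which carries a LexA–MS2 coat fusion and a HIS3 reporter. Transformants grew for four days on SC-Leu (input) or on SC-Leu-His + 0.5 mM 3-AT (selection), and the repeat regions were PCR-amplified and Illumina-sequenced. The interaction score is the log change in variant frequency from input to selection. That logarithm is base 2, with a pseudocount of 1 where a variant was absent.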

Another experiment concerns the target PUM1 PUF domain R3-MYD (Homo sapiens, UniProt Q14671 828-1176, C935M;R936Y;Q939D). Summed up: as §1
For another experiment, the target named is PUM1 PUF domain R1-TRK (Homo sapiens, UniProt Q14671 828-1176, S863T;Q867K). Put shortly:
as §1

The next experiment has as its target PUM1 PUF domain R1-TKR (Homo sapiens, UniProt Q14671 828-1176, S863T;R864K;Q867R). Put shortly: as §1
The target of another experiment is PUM1 PUF domain R8-VFR (Homo sapiens, UniProt Q14671 828-1176, N1122V;Y1123F;Q1126R). Summed up:
as §1

In a further experiment the target is PUM1 PUF domain R8-LFW (Homo sapiens, UniProt Q14671 828-1176, N1122L;Y1123F;Q1126W). Summed up:
as §1

In another experiment the target is PUM1 PUF domain R3-SND (Homo sapiens, UniProt Q14671 828-1176, C935S;R936N;Q939D). Summed up:
as §1

The target of the next experiment is PUM1 PUF domain R3-PRQ (Homo sapiens, UniProt Q14671 828-1176, C935P). Put shortly:
as §1

The target of a further experiment is PUM1 PUF domain R4-PYR (Homo sapiens, UniProt Q14671 828-1176, N971P;H972Y;Q975R). Put shortly: as §1
Sequence of PUM1 PUF domain R4-PYR (Q14671 828-1176 N971P/H972Y/Q975R): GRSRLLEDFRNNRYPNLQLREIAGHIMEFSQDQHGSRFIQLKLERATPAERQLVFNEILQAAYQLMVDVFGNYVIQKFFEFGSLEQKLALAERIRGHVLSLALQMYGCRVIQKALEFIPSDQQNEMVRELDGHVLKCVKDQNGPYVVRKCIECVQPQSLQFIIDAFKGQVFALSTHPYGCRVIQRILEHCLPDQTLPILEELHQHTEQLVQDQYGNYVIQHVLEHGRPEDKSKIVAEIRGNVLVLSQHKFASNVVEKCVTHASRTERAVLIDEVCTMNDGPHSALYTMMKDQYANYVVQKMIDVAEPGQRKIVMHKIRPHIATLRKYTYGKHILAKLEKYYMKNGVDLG
For another experiment, the target named is PUM1 PUF domain R5-KAV (Homo sapiens, UniProt Q14671 828-1176, C1007K;R1008A;Q1011V). Summed up:
as §1

Sequence of PUM1 PUF domain R3-RVK (Q14671 828-1176 C935R/R936V/Q939K): as the sequence (Q14671 828-1176 N971P/H972Y/Q975R) above, with C108R, R109V, Q112K, P144N, Y145H, R148Q counted along it
Sequence of PUM1 PUF domain R8-LFW (Q14671 828-1176 N1122L/Y1123F/Q1126W): as the sequence (Q14671 828-1176 N971P/H972Y/Q975R) above, with P144N, Y145H, R148Q, N295L, Y296F, Q299W counted along it
Sequence of PUM1 PUF domain R8-VFR (Q14671 828-1176 N1122V/Y1123F/Q1126R): as the sequence (Q14671 828-1176 N971P/H972Y/Q975R) above, with P144N, Y145H, R148Q, N295V, Y296F, Q299R counted along it
Sequence of PUM1 PUF domain R1-TKR (Q14671 828-1176 S863T/R864K/Q867R): as the sequence (Q14671 828-1176 N971P/H972Y/Q975R) above, with S36T, R37K, Q40R, P144N, Y145H, R148Q counted along it
Sequence of PUM1 PUF domain R1-TRK (Q14671 828-1176 S863T/Q867K): as the sequence (Q14671 828-1176 N971P/H972Y/Q975R) above, with S36T, Q40K, P144N, Y145H, R148Q counted along it
Sequence of PUM1 PUF domain R5-KAV (Q14671 828-1176 C1007K/R1008A/Q1011V): as the sequence (Q14671 828-1176 N971P/H972Y/Q975R) above, with P144N, Y145H, R148Q, C180K, R181A, Q184V counted along it
Sequence of PUM1 PUF domain R3-MYD (Q14671 828-1176 C935M/R936Y/Q939D): as the sequence (Q14671 828-1176 N971P/H972Y/Q975R) above, with C108M, R109Y, Q112D, P144N, Y145H, R148Q counted along it
Sequence of PUM1 PUF domain R3-SND (Q14671 828-1176 C935S/R936N/Q939D): as the sequence (Q14671 828-1176 N971P/H972Y/Q975R) above, with C108S, R109N, Q112D, P144N, Y145H, R148Q counted along it
Sequence of PUM1 PUF domain R3-PRQ (Q14671 828-1176 C935P): as the sequence (Q14671 828-1176 N971P/H972Y/Q975R) above, with C108P, P144N, Y145H, R148Q counted along it

For the sequence “GGCUAGAACUAGUGGAUCCCCCGGCGCCCGGCGGCUCGAGCCCGGGUAAGUGUAAUUAGUCUGCAUGCCGCCGGGCGCCAUGCCUGCAGGUCGACUCUAGAAAACAUG”, the binding signal with PUM1 PUF domain R3-RVK was 5.35 log2 enrichment (interaction score); in the experiment with PUM1 PUF domain R3-MYD it was 2.42 log2 enrichment (interaction score). For the sequence “GGCUAGAACUAGUGGAUCCCCCGGCGCCCGGCGGCUCGAGCCCGGGUAAGUGUAAAUUGUCUGCAUGCCGCCGGGCGCCAUGCCUGCAGGUCGACUCUAGAAAACAUG”, the binding signal with PUM1 PUF domain R1-TRK was 3.04 log2 enrichment (interaction score); in the experiment with PUM1 PUF domain R1-TKR, 1.37 log2 enrichment (interaction score). Consider “GGCUAGAACUAGUGGAUCCCCCGGCGCCCGGCGGCUCGAGCCCGGGUAAGCGUAAAUAGUCUGCAUGCCGCCGGGCGCCAUGCCUGCAGGUCGACUCUAGAAAACAUG”, for which the binding signal with PUM1 PUF domain R8-VFR is 4.1 log2 enrichment (interaction score); with PUM1 PUF domain R8-LFW it was 2.4 log2 enrichment (interaction score).

Consider “GGCUAGAACUAGUGGAUCCCCCGGCGCCCGGCGGCUCGAGCCCGGGUAAGUGUAAGUAGUCUGCAUGCCGCCGGGCGCCAUGCCUGCAGGUCGACUCUAGAAAACAUG”, for which the binding signal with PUM1 PUF domain R3-RVK is 2.53 log2 enrichment (interaction score); with PUM1 PUF domain R3-SND, 5.25 log2 enrichment (interaction score). Take “GGCUAGAACUAGUGGAUCCCCCGGCGCCCGGCGGCUCGAGCCCGGGUAAGUGUAAAUAGUCUGCAUGCCGCCGGGCGCCAUGCCUGCAGGUCGACUCUAGAAAACAUG”: the binding signal with PUM1 PUF domain R3-RVK was 2.2 log2 enrichment (interaction score); in the experiment with PUM1 PUF domain R3-PRQ, 4.52 log2 enrichment (interaction score); with PUM1 PUF domain R8-VFR, 3.9 log2 enrichment (interaction score); in the experiment with PUM1 PUF domain R8-LFW, 2.5 log2 enrichment (interaction score). For “GGCUAGAACUAGUGGAUCCCCCGGCGCCCGGCGGCUCGAGCCCGGGUAAGUGUAAAUCGUCUGCAUGCCGCCGGGCGCCAUGCCUGCAGGUCGACUCUAGAAAACAUG”, the binding signal in the experiment with PUM1 PUF domain R1-TKR was 6.21 log2 enrichment (interaction score). For “GGCUAGAACUAGUGGAUCCCCCGGCGCCCGGCGGCUCGAGCCCGGGUAAGUGUACAUAGUCUGCAUGCCGCCGGGCGCCAUGCCUGCAGGUCGACUCUAGAAAACAUG”, the binding signal with PUM1 PUF domain R4-PYR is 5.23 log2 enrichment (interaction score). For “GGCUAGAACUAGUGGAUCCCCCGGCGCCCGGCGGCUCGAGCCCGGGUAAGUGUCAAUAGUCUGCAUGCCGCCGGGCGCCAUGCCUGCAGGUCGACUCUAGAAAACAUG”, the binding signal with PUM1 PUF domain R5-KAV was 4 log2 enrichment (interaction score). Turning to “GGCUAGAACUAGUGGAUCCCCCGGCGCCCGGCGGCUCGAGCCCGGGUAAGUGUAUAUAGUCUGCAUGCCGCCGGGCGCCAUGCCUGCAGGUCGACUCUAGAAAACAUG”, the binding signal with PUM1 PUF domain R4-PYR is 7.09 log2 enrichment (interaction score).
